Screening data from PubChem BioAssay.
These entries were drawn from the full list.
aSyn UTR act: Activators via SNCA 5'UTR binding, MLPCN; alpha-synuclein 5'UTR reporter, activators screen; activity score, % (tested at 7.5 µM), hits read low; 7.1% of 300,000 active; AID 1814; in the data active means activity score below about -60%
Starred values were filed as active, the others as inactive.

SMILES | aSyn UTR act
CC(C)(C)c1ccc(C(=O)N/N=C/c2cccc(Cl)c2)cc1 | -89*
O=C1c2ccccc2S(=O)(=O)c2cc(N3CCOCC3)ccc21 | 76
O=C(O)c1cccc(S(=O)(=O)Nc2ccccc2C(=O)NCCc2ccccc2)c1 | -64*
COc1ccc(/C=C/C(=O)c2ccc[nH]2)cc1OC | -146*
O=P(O)(O)c1ccccc1OCCOCCOCCOCCOc1ccccc1P(=O)(O)O | -130*
C=CCNC(=O)N1CCCC(C(=O)c2cccc(OC(C)C)c2)C1 (stereo not drawn) | -89*
COCCNC(=O)C(c1ccncc1)N(C(=O)c1sc(C)nc1C)c1cccc(C)c1 (stereo not drawn) | -90*
CCCCCCOc1ccc(OCC(O)CN2C(=O)NC(C)(C)C2=O)cc1 (stereo not drawn) | -128*
FCCCOc1ccc(-c2nccc(-c3ccccn3)n2)cc1 | -63*
Cc1cccc(NC(=O)Cc2c(F)cccc2Cl)n1 | -103*
CCCn1cnc2cc(NC(=O)c3cccs3)ccc21 | -113*
CC(C)OCCCNC(=S)NNC(=O)c1ccc(Cl)c(Cl)c1 | -87*
Cn1c(-c2ccc3c(c2)OCO3)cnc1NCc1ccccc1 | -104*
O=C(Nc1ccccc1)c1cc2ccccc2c(=O)s1 | -209*
Cc1ccc(OCc2ccc(C(=O)N3CCCC3)o2)cc1C | -82*
CCc1nc(-c2cc3ccc(C)cc3[nH]c2=O)no1 | -84*
C#C[C@]1(O)CC[C@H]2[C@@H]3CCc4cc(OC5CCCC5)ccc4[C@H]3CC[C@@]21C | -75*
COc1cccc(NC(=S)NC(=O)/C=C/c2ccco2)c1 | -114*
Cc1ccc2oc(-c3cccc(NC(=O)Cc4cccs4)c3)nc2c1 | -71*
COc1ccc(/C(N)=N/OC(=O)Cc2cccs2)cc1 | -129*
Cc1cc(N/N=C/c2ccccc2)nc(N2CCOCC2)n1 | -83*
NC(=NCCc1ccccc1)NC(=O)c1cc(Cl)ccc1O | -108*
S=C(Nc1ccc2c(c1)OCO2)Nc1ccccc1Cl | -85*
O=C(Nc1ccncc1)c1ccc2ccccc2c1 | -135*
O=C(Nc1cccc(Cl)c1N1CCCC1)c1cccc(-c2cc3ccccc3oc2=O)c1 | -101*
SMILES | aSyn UTR act
Cc1cc(/C=C2\C(=O)NN(c3ccccc3)C2=O)c(C)n1-c1ccccc1O | -132*
O=C(NC1CCC(O)CC1)c1ccc(-c2ccc(Cl)cc2)o1 (stereo not drawn) | -112*
O=c1c2[nH]c3ccc(F)cc3c2ncn1CCC1=CCCCC1 | -121*
Cc1ccc(N=Cc2ccc(N(C)C)cc2)cc1C | -123*
COc1ccc(C2(C)NC(=O)N(CC(=O)Nc3ccc(-c4nc5ccc(C)cc5s4)cc3)C2=O)cc1 (stereo not drawn) | -191*
O=c1oc2cc(OCc3ccc(F)cc3F)ccc2cc1-c1ccccn1 | -101*
N#C/C(=C\c1ccc(Sc2ccccc2)o1)c1nc2ccccc2[nH]1 | -219*
COc1ccc(-c2noc(-c3ccccc3Cl)n2)cc1OC | -180*
Cc1ccc(N(CC(=O)Nc2ccc3c(c2)OCCO3)S(C)(=O)=O)cc1 | -99*
O=C(N/N=C/c1cccc(F)c1)c1csc2c1CCCC2 | -144*
Cn1c(O)c(C2=c3ccccc3=NC2=O)sc1=Nc1ccc(Cl)cc1 | -93*
c1csc(CSc2nnc3sc4ccccc4n23)c1 | -81*
CCN(C(=O)C1=COCCO1)c1nc2c(C)cccc2s1 | -84*
CCOc1ccc(NC(=O)Nc2cccc(C(=O)O)c2)cc1 | 108
Cc1nnnn1/C(=C\c1ccccc1)C(=O)OCC(=O)Nc1ccc(Cl)cc1F | -71*
COc1ccc2c(c1)[nH]c1c(=O)n(CCC3=CCCCC3)cnc12 | -99*
Cc1cc(C)n(CC(O)COc2ccc3ccccc3c2)n1 (stereo not drawn) | -114*
NC(=NCCCCCCN=C(N)/N=C(\N)Nc1ccc(Cl)cc1)/N=C(\N)Nc1ccc(Cl)cc1 | 96
Cc1cccc(C)c1OCc1cc(C(=O)NC2CCC2)no1 | -66*
O=S(=O)(Nc1cccc(-c2ccc(N3CCCCCC3)nn2)c1)c1ccccc1F | -128*
O=S(=O)([N-]c1nc2ccccc2nc1-[n+]1ccc(-c2ccncc2)cc1)c1ccccc1 | -105*
N/C(=N\O)c1ccc(N2CCN(c3ncccc3C(F)(F)F)CC2)nc1 | -98*
Cc1ccc2nc3c(cc(C(N)=S)c(=N)n3CCCOC(C)C)c(=O)n2c1 | -64*
CC1CCCN(C(=O)COc2ccc3c(c2)OCO3)C1 (stereo not drawn) | -69*
NC(=O)c1ccsc1NC(=O)c1cccs1 | -164*
SMILES | aSyn UTR act
COc1ccc(-n2nc3cc(C)c(N)cc3n2)cc1Cl | -142*
COc1cc(C(=O)O/N=C(\N)Cc2ccc([N+](=O)[O-])cc2)cc(OC)c1OC | 81
O=C(Nc1cccc(C(=O)O)c1)/C(=C\c1ccc2c(c1)OCO2)NC(=O)c1ccc(Br)o1 | -68*
Cc1ccc(N2CCN(C(=O)c3cc(C(=O)c4ccccc4C)c[nH]3)CC2)c(C)c1 | 58
Cc1nnc(N/N=C/c2ccc(-c3ccccc3F)o2)n1N | -107*
Cc1nc(NC(=O)CCl)sc1C(=O)N(C)C | -70*
Cc1ccc(-c2ccc(SCC(=O)c3ccccc3)nn2)cc1 | -65*
COc1ccccc1C(=O)NC(=Nc1nc2ccccc2o1)NC(=O)c1ccccc1OC | -92*
O=C(CC(Nc1ccccc1)C(=O)O)c1ccccc1 (stereo not drawn) | -124*
COc1cccc(NC(=S)N2CCC(c3ccc(C)cc3)C2)c1 (stereo not drawn) | -66*
CCCN(C(=O)c1cccs1)c1nnc(-c2ccncc2)s1 | -100*
Cn1cccc1/C=C1\SC(=O)N(c2ccc(O)cc2)C1=O | -144*
COc1cccc(N2CCN(C(=O)c3ccc(CS(=O)c4ccccc4Cl)o3)CC2)c1 (stereo not drawn) | 110
CCOC(=O)c1cn(CC)c2c(ccc3ccccc32)c1=O | -90*
Cc1oc(-c2ccccc2)nc1C(=O)Nc1nccs1 | -117*
Cn1c(/C=N/Nc2nc3ccccc3[nH]2)nc2ccccc21 | -188*
COCCNC(=O)c1sc2nc(-c3ccccc3)cn2c1C | -77*
CC(=O)c1cnc2cc(-c3cccc(Br)c3)nn2c1C | -213*
CC(C)(C)SCCNC(=O)/C=C/c1ccccc1 | -113*
Cc1cccc(-c2noc(-c3ccc(Cl)cc3[N+](=O)[O-])n2)c1 | -151*
Cc1ccc(/C=N/Nc2cccc3cccnc23)c(O)c1 | -271*
CCOC(=O)c1cc2nc(Nc3ccc(OC)cc3)sc2s1 | -83*
NC(=O)c1c(NC(=O)c2ccc(F)cc2Cl)sc2c1CCC2 | -96*
Cc1cccc(Cc2nnc(CCC(=O)N(C)CCc3ccccc3)o2)c1 | -137*
O=C(NCCc1ccccc1)c1nccc2ccccc12 | -111*
SMILES | aSyn UTR act
CCCc1cc(C(=O)NNC(=S)Nc2cccc(C)c2)cs1 | -101*
COc1ccc2c(c1)C(=O)CC(c1ccc3c(c1)OCCO3)O2 (stereo not drawn) | -272*
O=C(N/N=C/c1ccccc1F)c1csc2c1CCCC2 | -235*
CCOc1cc(/C=C2/NC(=S)NC2=O)ccc1OCc1ccc([N+](=O)[O-])cc1 | 62
Cc1ccc(-c2csc(N)n2)s1 | -71*
c1ccc(CSc2nnc(-c3cccs3)o2)cc1 | -170*
O=C(OCc1nnc(-c2ccccc2)o1)c1ccc2c(c1)OCCO2 | -62*
CN(C)c1ccc(/C=C2\CCC/C(=C\c3ccccc3)C2=O)cc1 | -81*
